Bioassay records from PubChem.
A selection: hits, their analogues and other compounds. The true share with any hit is near 4.2%.
TCR activator: activators of T cell receptors; primary human leukocytes, anti-CD3, IL-2 HTRF, 48 h; Potency, µM (titrated, usually from 9.22 µM), most hits filed as activators; 330,000 tested, under 10 active
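Using a-CD3 beads without co-stimulation, primary human leukocytes were exposed to compounds for 48 hr. An HTRF IL-2 kit measured the cytokine, with europium-to-d2 energy transfer producing emission at 665nm upon 320nm excitation.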
uPA surface inh: blocks generation of uPA at the cell surface; cell surface uPA generation assay, qHTS; Potency, µM (highest dose often 38.3 µM), usual class: inhibitors; actives 0.31% (n = 330,000); AID 540303; active means well fitted inhibition curve with a large enough effect; inconclusive means small, poorly fitted or top-dose-only effect; inactive means no such curve, though single readings can be large or run the other way; tested in mouse RAW 264.7 cells; further: nearly all actives have a fitted effect of over 55% in size
Sfp inh: blocks B. subtilis Sfp PPTase activity | Q9F4F7 | Biochemical Sfp PPTase activity, qHTS | Potency, µM, hits mostly inhibitors | actives 3.5% (n = 310,000);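 further: the enzyme is Sfp with the accession as filed and its product quenches rhodamine fluorescence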
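Compounds were incubated with enzyme (final 15 nM) for 15 min at room temperature before substrate addition started the reaction. Fluorescence at 525 nm excitation, 598 nm emission was recorded immediately and after 30 minutes.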
ClpP mod: qHTS Assay for Activators of ClpP; ATP-dependent Clp protease proteolytic subunit (Bacillus subtilis (strain 168)), P80244; purified B. subtilis ClpP, FRET peptide cleavage, 20 min; Potency, µM (top dose mostly 57.5 µM); actives 1.9% (n = 340,000); AID 651965, 2013; active means well fitted falling curve with a large enough effect; inconclusive means small, poorly fitted or top-dose-only effect; inactive means no such curve, though single readings can be large or run the other way; further: the source files actives as falling curves though it sought activators and does not explain the sign; nearly all actives have a fitted effect of over 65% in size
Target sequence (P80244 whole entry, looked up): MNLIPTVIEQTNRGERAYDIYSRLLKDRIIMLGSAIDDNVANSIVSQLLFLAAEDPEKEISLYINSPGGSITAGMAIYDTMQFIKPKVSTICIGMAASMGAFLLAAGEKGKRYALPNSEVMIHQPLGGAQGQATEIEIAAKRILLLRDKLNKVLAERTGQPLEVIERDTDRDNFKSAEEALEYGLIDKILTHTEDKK
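Purified B. subtilis ClpP, 10 microg/mL final in Tris/HCl pH8 with KCl, BSA, glycerol and Tween-20, cleaved an Abz/nitrotyrosine-quenched decapeptide. Fluorescence (ex 320, em 430) was read at 0 and 20 min at room temperature. Delta was normalized to 5.8 microM ADEP and DMSO/no-enzyme controls.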
A number is an active result; – = inactive; ? = inconclusive; · = not tested or not shown; ! = repeats disagree. Unless noted, the call rests on the fitted dose curve; in most records, active means well fitted curve in the direction sought with a large enough effect; inconclusive means small, poorly fitted or top-dose-only effect, or another doubt; inactive means no such curve, though single readings can be large; an effect the other way counts as inactive or inconclusive.

SMILES	TCR activator	uPA surface inh	Sfp inh	ClpP mod
Clc1ccc(OCCCN2CCCCC2)c(Br)c1	–	–	–	–
CSc1ccc(/C=C(/NC(=O)c2ccco2)C(=O)N2CCCCC2)cc1	–	–	–	–
CCOc1cc(CNc2ccccc2SC)ccc1O	·	·	56µM	·
CN(CC(=O)Nc1ccccc1Cl)C(=O)C1CCN(C(=O)c2ccc(F)cc2)CC1	·	–	·	–
N#CCCn1c(=O)c(CCc2ccccc2)nc2cnc(N3CCOCC3)nc21	·	·	–	·
CCOc1ccc(C(=O)NCc2nnnn2-c2ccc(C)c(C)c2)cc1OCC	·	·	·	–
Cc1cc(Br)ccc1NC(=O)c1ccccc1-c1ccccc1	–	?	–	–
CCOCCCNC(=S)N1CCC(C(=O)c2ccc(C)cc2)CC1	·	–	–	32µM
O=C(NCC(=O)N1CCN(c2ncccn2)CC1)c1ccc(F)cc1	–	–	·	14.1µM
COC(=O)C1=C[C@@H](C(=O)OC)C2C3=C(C(=O)[C@]2(CC(C)C)NC(=O)c2ccccc2)[C@H](C)n2c(=O)n(-c4ccccc4)c(=O)n2[C@@H]3C1 (some centres not stated)	·	·	–	·
C/C(CCc1oc2ccc(Cl)cc2c1-c1ccc(C)o1)=N\O	–	–	16µM	–
Cc1ccc(C(=O)Nc2cc3c(cc2N2CCCCC2)n(C)c(=O)n3C)cc1	–	–	–	–
O=C(O)C[C@H]1c2cc(C(F)(F)F)ccc2S(=O)(=O)N1C1CCCCC1	–	–	·	–
O=C(c1ccc(Cl)c(S(=O)(=O)N2CCOCC2)c1)N(Cc1nnc(-c2ccccc2Cl)o1)C1CC1	–	–	·	22µM
Cc1ccc(CNC(=O)C2CC(c3cccc([N+](=O)[O-])c3)=NO2)o1 (configuration not stated)	–	–	44.7µM	–
O=C(CN1CCC2(CC1)OCCO2)c1ccc2cc[nH]c2c1	·	–	–	32µM
Cc1cc(=O)[nH]c(N/N=C/c2cccs2)n1	–	–	–	–
CCCCC1=CC2=C(c3ccco3)C(=O)C(C)(OC(=O)c3ccc(OC)cc3)C(=O)C2=CN1CC(C)C (configuration not stated)	–	–	3.5µM!	–
CCc1cc(-c2n[nH]c(=S)n2-c2cccc(C)c2)cs1	–	·	50µM	–
Cc1ccc(C(C)(C)C)c(OCCCn2ccnc2)c1	–	–	–	–
COc1cccc(NC(=O)C2(C)CCN2C(=O)CCc2ccc(Cl)cc2Cl)c1 (configuration not stated)	·	·	·	–
CCOc1ccc(S(=O)(=O)N2CCCC(C(=O)N3CCOCC3)C2)cc1Cl (configuration not stated)	–	–	–	·
C/C(=N\NC(N)=S)c1ccccc1	–	–	?	–
CC[n+]1c(/C=C2/C=C(C)CC(C)C2)sc2ccccc21 (configuration not stated)	–	–	45µM	–
O=C(O)CCn1c2c(c3ccccc31)CCCC2	–	–	–	25µM
SMILES	TCR activator	uPA surface inh	Sfp inh	ClpP mod
COc1ccc(/C=C2/CCc3ccccc3C2=O)cc1CN1CCOCC1	–	–	–	–
C[C@@H]1CN([C@@H](C)CO)C(=O)CCCn2nncc2CO[C@H]1CN(C)S(=O)(=O)c1ccc2ccccc2c1	·	·	·	–
c1coc(CSc2ncnc3c2oc2ccccc23)c1	–	–	56.2µM	·
COc1ccc(-c2ccc(N(C)C)cc2)cc1C1C2C=CCC(C)C2C(=O)N1Cc1ccccc1 (configuration not stated)	·	·	–	·
COc1ccc(C(=O)Nc2cc3c(cc2N2CCCC2)n(C)c(=O)c(=O)n3C)cc1OC	·	·	·	31.6µM
Cc1ccc(-c2cc(C(=O)Nc3cc(C)on3)c3ccccc3n2)cc1	–	–	–	35µM
CCOC(=O)c1c(-c2ccc(Cl)cc2)cn2ccccc12	–	–	–	31.6µM
CCc1nnc(NC(=O)C2CC(=O)N(c3ccc(C)cc3)C2)s1 (configuration not stated)	–	–	50µM	–
NCCNC(=O)c1ncsc1-c1cccc(F)c1	–	–	·	–
COc1ccc(Cl)cc1NC(=O)c1ncn(-c2ccccc2)n1	·	·	·	–
CC1CCN(C(=O)Cn2cc(SCc3ccccc3)c3ccccc32)CC1	·	·	·	–
COC(=O)c1ccc(-c2nc3cc(Cl)c(N)cc3s2)cc1	–	–	–	–
Cn1c(C(=O)NCCc2ccccc2)cc2sc(Cl)cc21	·	·	·	–
COc1ccc(OC)c(-n2c(N)c(C(=O)NCC3CCCO3)c3nc4ccccc4nc32)c1 (configuration not stated)	–	–	–	18µM
Cc1cc(N2CCC(C)CC2)nc2ccc(N3C(=O)CCC3=O)cc12	–	–	–	39.8µM
CCCCC1CCC(C(=O)OC(C)C(=O)Nc2ccc(NC(C)=O)cc2)CC1 (configuration not stated)	–	–	–	–
Cc1cc(O)ccc1Nc1nc2ccccc2nc1Nc1ccc(O)cc1C	–	–	56.2µM	–
CC(=O)c1ccc(NC(=O)CCc2c(C)nc3ncnn3c2C)cc1	–	–	–	28µM
Cc1cc2nc(-c3cccnc3SCC(=O)NC3CC3)[nH]c2cc1C	·	·	–	·
COc1ccc(N2C(=O)/C(=C\c3ccco3)N=C2SCC(=O)N(C(C)C)C(C)C)cc1Cl	–	–	56µM	–
Cc1cccc(-c2n[nH]c(=S)n2/N=C/c2ccc(C)s2)c1	–	–	?	–
CCc1ccc(NC(=O)c2nc(SCc3ccccc3F)ncc2Cl)cc1	·	·	·	–
Cc1ccc(S(=O)(=O)Nc2ccc3c4c(cccc24)CC3)c(C)c1	–	–	·	–
Cc1ccc(NC(=O)CN2C(=O)c3ccccc3Sc3ccc(C(=O)N4CCOCC4)cc32)cc1F	·	·	·	–
Cc1ccc(SC2=C(Sc3ccc(C)cc3)C(=O)c3ccccc3C2=O)cc1	–	–	7.1µM	·
SMILES	TCR activator	uPA surface inh	Sfp inh	ClpP mod
CSc1ccccc1OCc1cc(C(=O)NC(C)c2cnn(C)c2)no1 (configuration not stated)	–	–	–	28.2µM
C[C@H]1CC[C@H]2C(=O)N3[C@H](c4ccc(Br)cc4)[C@@H](C)CC[C@H]3C(=O)N2[C@@H]1c1ccc(Br)cc1	·	·	–	·
Cc1cccc(C(=O)N/N=C/c2ccccn2)c1	–	–	44.7µM	–
N/C(=N\OS(=O)(=O)c1ccc2ccccc2c1)c1ccccn1	–	–	63µM	·
CC(=O)Nc1ccc(NC(=S)NC(=O)c2cc3ccccc3o2)cc1	–	–	–	–
CCOC(=O)Cc1csc(NC(=O)/C=C/c2ccco2)n1	–	–	70.8µM	–
BrC(/C=N/Nc1nc(N2CCOCC2)nc(N2CCOCC2)n1)=C/c1ccccc1	–	–	79µM	–
CCOc1ccc(S(=O)(=O)Nc2cccc(C)c2)c2cccnc12	–	–	–	–
COc1cc(/C=N/N=C(N)N)ccc1OCc1ccccc1Cl	–	?	25.1µM	–
